This assay addresses Polyadenylate-binding protein 1 (Homo sapiens) (UniProt P11940). As to the kind of experiment: blockers of PABP interaction with poly(A) – biochemical, fluorescence polarization, uHTS, primary screen (AID 2014).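 Note: calls also rest on retests at 20 µM and on dose response follow-up.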 Conditions: PABP-poly(A) RNA binding, stronger effect = higher value.

Results on 47 compounds are retold here after PubChem BioAssay AID2014 (Sanford-Burnham Center for Chemical Genomics, 2009).

The campaign covered roughly 290,000 compounds. About 3,000 (1%) were called active. The rule behind the calls is not given here. Many of the other results were omitted from the sample, so actives are more common in it than they were.

Sequence of Polyadenylate-binding protein 1 (Homo sapiens) (P11940 whole entry, looked up): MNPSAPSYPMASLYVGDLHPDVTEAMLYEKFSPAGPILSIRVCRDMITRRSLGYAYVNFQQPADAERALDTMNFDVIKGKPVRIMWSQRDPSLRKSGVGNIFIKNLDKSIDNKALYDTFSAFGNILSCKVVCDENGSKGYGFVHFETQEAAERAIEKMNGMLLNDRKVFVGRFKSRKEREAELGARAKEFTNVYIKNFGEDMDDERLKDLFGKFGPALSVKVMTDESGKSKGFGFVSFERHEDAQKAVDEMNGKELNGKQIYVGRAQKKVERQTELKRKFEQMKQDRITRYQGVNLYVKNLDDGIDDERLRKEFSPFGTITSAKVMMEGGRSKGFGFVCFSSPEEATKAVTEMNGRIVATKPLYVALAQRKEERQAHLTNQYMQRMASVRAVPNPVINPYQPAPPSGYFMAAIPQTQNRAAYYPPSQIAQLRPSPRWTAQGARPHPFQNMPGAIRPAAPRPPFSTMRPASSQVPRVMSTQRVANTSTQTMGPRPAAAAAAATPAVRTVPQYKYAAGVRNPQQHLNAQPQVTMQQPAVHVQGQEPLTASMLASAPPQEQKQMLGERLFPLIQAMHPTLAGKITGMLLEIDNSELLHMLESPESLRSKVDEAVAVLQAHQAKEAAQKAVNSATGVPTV

For the compound `CN(C)c1ccc(S(=O)(=O)NCC(=O)NCC2CCCCC2)cc1[N+](=O)[O-]`, under “at 35 µM”, the inhibition was 13.4% (inactive).
For the compound `CC(C)C[C@@H](CO)N1CCN(Cc2ccc(O)cc2)CCC1=O`, the inhibition (at 35 µM) was 1.4% (inactive).
Still for that read-out and setting: in the case of `Cc1cc(C)c2nc(-c3ccco3)cc(C(=O)O)c2c1` it was 91.2% (active); in that of `Cc1cc(=O)[nH]c(SCc2cccc(F)c2)n1`, -3.3% (inactive).
In the case of `O=C(CSc1ncn[nH]1)N/N=C/c1ccc(F)cc1`, the inhibition (at 35 µM) was -7.9% (inactive).
With `COCc1cc(=O)n2[nH]c(C)c(-c3ccccc3)c2n1`, the inhibition (at 35 µM) was 8.4% (inactive).
As to `COc1cc(CC(=O)NCc2cccs2)cc(OC)c1OC`, the inhibition (at 35 µM) is -5.2% (inactive).
Still for that read-out and setting: in the case of `CCc1ccc(OCC2c3cc(OC)c(OC)cc3CCN2C(C)=O)cc1` (stereo unspecified) it was 6.8% (inactive).
Same read-out and setting: in the case of `COc1cc([C@H](Cc2ccccc2)NC(C)=O)oc(=O)c1` it was 76.2% (active).
In the case of `C/C(=N\NC(=O)COc1ccc(C)cc1[N+](=O)[O-])c1ccc2c(c1)OCCO2`, the inhibition (at 35 µM) is 3.8% (inactive).
Still for that read-out and setting: in the case of `CCCc1nc2c(c(=O)c3ccccc3n2C)c(=O)n1-c1cc(C)cc(C)c1` it was 4.7% (inactive); in that of `Cc1cccc(Nc2nc(-c3ccccc3)cs2)n1`, 3.3% (inactive).
Regarding `COc1ccc(Cc2nnc(SCC(=O)Nc3ccc(C)c(C)c3)o2)cc1OC`, the inhibition (at 35 µM) was -6.8% (inactive).
The same measure, in the same setting: in the case of `O=C(O)CCCN1C(=O)c2ccccc2Sc2ncccc21` it was 16.4% (inactive).
Same read-out and setting: in the case of `Cc1cc([N+](=O)[O-])ccc1NC(=O)C1CCCO1` (stereo unspecified) it was -5.5% (inactive); in that of `O=C(CSc1ncccn1)N1CCCC1`, 9.6% (inactive).
On the same count and under the same terms, in the case of `COC(OC)c1ccnc(SCc2ccccc2Cl)n1` it was -6.4% (inactive); in that of `CCC(C)Cn1c(O)cc2nn(-c3nc4ccccc4s3)c(=O)c-2c1C` (stereo unspecified), 68.7% (active).
`Cc1ccc(Nc2nc(C)cc(C)c2C(N)=O)cc1`: where the note is “at 35 µM”, the inhibition is 3.4% (inactive).
Turning to `O=C(CSc1ccc(-c2ccco2)nn1)Nc1cccc(F)c1`, the inhibition (at 35 µM) was -7.4% (inactive).
The same measure, in the same setting: in the case of `COC(=O)c1cccc(N(C(=O)CNC(=O)c2cccs2)C(C(=O)NCC2CCCO2)c2ccc(OC)c(OC)c2)c1` (stereo unspecified) it was 1% (inactive); in that of `CNS(=O)(=O)c1cccc(C(=O)NCC2CCCCC2)c1`, 1% (inactive); in that of `Cc1cc(/C=C2\SC(=O)N(C)C2=O)c(C)n1-c1cccc(C(=O)O)c1`, 67.4% (active).
As for `O=C1CC(NNc2ccccc2)C(=O)N1c1cccc(Cl)c1` (stereo unspecified), the inhibition (at 35 µM) was -2.5% (inactive).
As for `O=C(C[n+]1ccccc1)N/N=C/c1ccc(O)cc1`, the inhibition (at 35 µM) is -10% (inactive).
The same measure, in the same setting: in the case of `CCC1CCCCN1C(=O)CSc1nc2c(c(=O)n1C)SC(C)C2` (stereo unspecified) it was -9% (inactive); in that of `Cc1cc(C(=O)NCCc2ccc(Cl)cc2)c(C)o1`, 0% (inactive).
Regarding `Cc1cc(C)cc(NC(=O)CCN2C(=O)c3ccccc3C2=O)c1`, the inhibition (at 35 µM) was 0.7% (inactive).
Turning to `CC(=O)c1cnc(SCC(=O)O)nc1C`, the inhibition runs as follows: (at 35 µM) 54.3% (active); (confirmation repeats, at 20 µM) 68.8%.
Turning to `COc1ccc2[nH]c(=O)c(-c3noc(-c4ccc(F)cc4)n3)cc2c1`, where the note is “at 35 µM”, the inhibition is 1.1% (inactive).
As for `Cc1cc(C)n(Cc2cnc(N3CCOCC3)s2)n1`, the inhibition is, setting by setting: (at 35 µM) 55% (active); (confirmation repeats, at 20 µM) 89.9%.
Turning to `CCOC(=O)C1=C(CCc2ccccc2)NC(=O)NC1c1ccc2ccccc2c1` (stereo unspecified), the inhibition (at 35 µM) is -1% (inactive).
The same measure, in the same setting: in the case of `Cc1cccc(NC(=O)CCn2c(=O)oc3ccccc32)c1` it was 1% (inactive); in that of `COc1cc(NC(=O)CSc2ccc(-c3cccnc3)nn2)cc(OC)c1`, 15.1% (inactive).
On to `COc1ccc(CNC(=O)c2cc3c(=O)n4ccccc4nc3n(CC3CCCO3)c2=N)cc1` (stereo unspecified), for which the inhibition (at 35 µM) is -5.2% (inactive).
The same measure, in the same setting: in the case of `CCOC(=O)CC1COCCN1C(=O)c1cc(COc2ccc(F)c(F)c2)on1` (stereo unspecified) it was 1.8% (inactive).
With `C[n+]1ccc(C(=O)NCc2ccccc2)cc1`, the inhibition by setting is: (at 35 µM) 64.2% (active); (confirmation repeats, at 20 µM) 92.7%.
Regarding `CS(=O)(=O)N1CCN=C1SCc1ccc(F)cc1`, under “at 35 µM”, the inhibition was 0.3% (inactive).
The same measure, in the same setting: in the case of `O=C(CN(c1ccc2c(c1)OCCO2)S(=O)(=O)c1ccccc1)Nc1ccc2c(c1)OCO2` it was -3.5% (inactive); in that of `O=C1NC(c2cccc(Cl)c2)Nc2ccccc21` (stereo unspecified), -16.8% (inactive).
On to `CCCc1nc(-c2cc3cc(C)ccc3[nH]c2=O)no1`, for which the inhibition was 61.5% (active) (at 35 µM) and 60% (confirmation repeats, at 20 µM).
On to `CCOC(=O)c1c(S(=O)(=O)Nc2ccc(CN3CCC(C)CC3)cc2)c(C)n(C)c1C`, for which the inhibition (at 35 µM) is -2.2% (inactive).
Still for that read-out and setting: in the case of `O=C(O)c1ccc(-n2nc(-c3ccccc3)c3ccccc3c2=O)cc1` it was 8.1% (inactive); in that of `CCOCCc1nn2c(=O)cc(CSCC(=O)Nc3cccc(C)c3C)nc2s1`, 8.3% (inactive).
Regarding `Cc1cc(=O)[nH]c(SCc2cc(Cl)ccc2OC(F)F)n1`, the inhibition (at 35 µM) was 0.2% (inactive).
On the same count and under the same terms, in the case of `O=C(N/N=C/c1cc(Cl)cc([N+](=O)[O-])c1O)C(O)(c1ccccc1)c1ccccc1` it was 30.5% (inactive); in that of `COc1cc(/C=C/C(=O)N2CCc3ccccc3C2)cc(OC)c1OC`, 2.6% (inactive).

The term inhibition denotes the change of the read-out against control, counted positive when it falls.
